From PubChem
Hits are enriched below; roughly 9.2% of the tested compounds scored in any of these assays.
FLuc counter – firefly luciferase modulation, counter-screen for miR-21 project. Potency, µM (titrated, usually from 57.5 µM), hits mostly inhibitors. AID 588342. actives 6.9% (n = 360,000). purified FLuc, Km substrates, luminescence inhibition. P08659; further: nearly all actives have a fitted effect of over 55% in size
Target sequence (P08659 whole entry, looked up): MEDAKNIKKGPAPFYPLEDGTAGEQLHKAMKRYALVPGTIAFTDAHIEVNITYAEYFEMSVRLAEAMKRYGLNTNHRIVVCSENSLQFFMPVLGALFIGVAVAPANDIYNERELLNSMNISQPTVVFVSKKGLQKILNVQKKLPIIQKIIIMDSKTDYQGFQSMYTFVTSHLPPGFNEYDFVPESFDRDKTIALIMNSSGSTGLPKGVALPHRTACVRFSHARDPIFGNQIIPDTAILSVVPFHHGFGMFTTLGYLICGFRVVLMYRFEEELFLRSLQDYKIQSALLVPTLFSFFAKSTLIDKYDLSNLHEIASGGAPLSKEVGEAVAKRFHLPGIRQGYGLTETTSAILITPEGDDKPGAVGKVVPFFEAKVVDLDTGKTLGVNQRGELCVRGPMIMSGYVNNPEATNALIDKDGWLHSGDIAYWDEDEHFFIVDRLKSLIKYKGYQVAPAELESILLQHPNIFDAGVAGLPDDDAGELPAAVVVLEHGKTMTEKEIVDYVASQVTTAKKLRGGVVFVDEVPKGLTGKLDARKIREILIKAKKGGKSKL
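Purified P. pyralis luciferase (10nM final) with 10uM D-luciferin and 10uM ATP (Km levels) in 50mM Tris acetate pH 7.5, 10mM Mg acetate, 0.01% Tween-20, 0.05% BSA; qHTS 6-point titration, ~60 µM downward; luminescence read.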
ELG1 genotox – inducers of genotoxicity in HEK293T ELG1-luciferase cells. HEK293T ELG1-luciferase reporter, luminescence, 16 h. Potency, µM (doses to about 46 µM), actives largely listed as activators. actives 1.3% (n = 330,000). AID 504466; further: nearly all actives have a fitted effect of over 60% in size
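Quantitative HTS format in 1536-well plates. HEK293T ELG1-luciferase reporter cells receive test compound and are incubated 16 hr at 37 °C, 5% CO2; ONE-Glo added, 30 min room temperature, then luminescence read.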
SMN2 splice up – increases expression of the SMN2 splice variant | HEK293 SMN2-luciferase splicing reporter, luminescence, 30-36 h | Potency, µM (top dose mostly 46.1 µM), hits mostly activators | actives 2.8% (n = 210,000) | AID 1458; further: nearly all actives have a fitted effect of over 55% in size
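qHTS luciferase splicing reporter: luminescence rises when SMN2 exon 7 is included in transfected HEK293 cells. Compound exposure lasted 30-36 h at 37C, with 4.5 mM final sodium butyrate as control, followed by a ONE-Glo read.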
ELG1 repair inh – blocks ELG1-dependent DNA repair in HEK293T cells; HEK293T ELG1-luciferase reporter, luminescence, 16 h; DNA damage induced by 5-fluorouridine; Potency, µM (titrated, usually from 46.1 µM), actives largely listed as inhibitors; actives 2.3% (n = 330,000); AID 504467; further: nearly all actives have a fitted effect of over 55% in size
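In this reporter screen, reduction of luminescence relative to DMSO vehicle indicated activity. Compounds and 5-fluorouridine were added together to 2,000 cells per well, incubated for 16 hr at 37 °C, then developed with ONE-Glo.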
Rab9 prom act – Rab9 promoter activation; Huh7 Rab9 promoter-luciferase reporter, luminescence, 24 h; Potency, µM (highest dose often 9.22 µM), actives largely listed as activators; actives 2.8% (n = 320,000); further: nearly all actives have a fitted effect of over 60% in size
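Huh7 reporter line, Rab9 promoter upstream of luciferase. Compound exposure 24 h at 37 °C in reduced-serum medium with 10% FBS. Read-out: luminescence.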
NPC1 prom act – NPC1 promoter activation | actives 2.4% (n = 320,000) | Potency, µM (series often up to 9.22 µM), hits mostly activators | AID 485313 | Huh7 NPC1 promoter luciferase reporter, 24 h; further: nearly all actives have a fitted effect of over 60% in size
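Quantitative HTS used a cell-based reporter: Huh7 cells stably bearing the NPC1 promoter upstream of luciferase were treated with compounds for 24 h, and promoter activation was read as luminescence.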
Large screens that a line does not name were inactive. The call rests on the fitted dose curve; in most records, active means well fitted curve in the direction sought with a large enough effect; inconclusive means small, poorly fitted or top-dose-only effect, or another doubt; inactive means no such curve, though single readings can be large; an effect the other way counts as inactive or inconclusive.

Cn1c(C(=O)NCc2cccs2)cc2oc3ccccc3c21	FLuc counter 13µM, SMN2 splice up 4.5µM, Rab9 prom act inconclusive
Cc1csc(Nc2ccccc2C(F)(F)F)n1	FLuc counter inconclusive
CCC(CO)Nc1ncnc2c1cnn2-c1ccc(OC)cc1 (configuration not stated)	FLuc counter 6.7µM, ELG1 genotox 2.6µM, SMN2 splice up 10µM, ELG1 repair inh inconclusive, Rab9 prom act 1µM, NPC1 prom act 1µM
O=C(COC(=O)c1ccc(Br)o1)Nc1ccc(Br)cc1	none (no result: SMN2 splice up)
Cc1ccc(S(=O)(=O)Oc2ccccc2/C=N/Nc2ccc(C(=O)O)cc2)cc1	FLuc counter 19µM, ELG1 repair inh inconclusive (no result: SMN2 splice up)
Cc1cc(=O)n2nc(N3CCC(C(=O)Nc4ccc(C)c(Cl)c4)CC3)sc2n1	none (no result: ELG1 genotox, ELG1 repair inh, Rab9 prom act, NPC1 prom act)
C/C=C(/C)C(=O)Nc1cccc(C2=NOC3(C2)C[C@@H](C(N)=O)N(C(=O)CCCCC)C3)c1 (some centres not stated)	none (no result: SMN2 splice up)
Cc1c(/C(O)=C2/C(=O)C(=O)N(CCN(C)C)C2c2ccc(C(C)C)cc2)cnn1-c1ccccc1 (configuration not stated)	none (no result: SMN2 splice up)
CC(C)(C)c1ccc(C(=O)NCC(=O)OCC(=O)Nc2ccc3c(c2)OCCO3)cc1	FLuc counter 3.4µM, ELG1 repair inh inconclusive
O=C1N/C(=C\c2ccc(O)cc2)C(O)=C1C=NCc1ccccc1	FLuc counter 12µM, ELG1 repair inh inconclusive
COc1ccc(S(=O)(=O)Nc2cccc(-c3ccc(N4CCCCCC4)nn3)c2)cc1	FLuc counter 6.7µM (no result: ELG1 genotox, SMN2 splice up, ELG1 repair inh, Rab9 prom act, NPC1 prom act)
O=C(CSc1ncccn1)NC(=O)Nc1ccc2c(c1)OCCO2	FLuc counter 24µM, ELG1 repair inh inconclusive
Cc1ccc(NC(=O)N2CCCC(c3ccccc3)C2)cc1 (configuration not stated)	FLuc counter 12µM (no result: SMN2 splice up)
COc1ccccc1NC(=O)COc1ccccc1	FLuc counter inconclusive, ELG1 genotox inconclusive, ELG1 repair inh inconclusive
Cc1ccc(NC(=S)N2CCN(S(C)(=O)=O)CC2)cc1C	none (no result: SMN2 splice up)
COC(=O)c1cc2oc(C)cc2n1Cc1c(C)cc(C)cc1C	none (no result: ELG1 genotox, ELG1 repair inh, Rab9 prom act, NPC1 prom act)
Cc1cc(-c2nnc(CCC(=O)N(C)CCc3ccccc3)o2)no1	FLuc counter inconclusive, ELG1 genotox inconclusive, ELG1 repair inh inconclusive (no result: SMN2 splice up)
COc1cc(/C=N/NC(=O)c2ccc3ccccc3c2)ccc1Oc1ccc([N+](=O)[O-])cn1	ELG1 repair inh 16.4µM
O=C(/C=C/c1ccc([N+](=O)[O-])cc1)Nc1cccnc1	FLuc counter 5.4µM, ELG1 genotox inconclusive, SMN2 splice up 13µM, ELG1 repair inh inconclusive, Rab9 prom act 3.5µM, NPC1 prom act 2.8µM
O=C(CCn1cnc2onc(-c3ccc(F)cc3)c2c1=O)N1CCN(c2ccccc2)CC1	none (no result: ELG1 genotox, SMN2 splice up, ELG1 repair inh, Rab9 prom act, NPC1 prom act)
Cc1sc2nc(SCC(=O)Nc3ccc(S(=O)(=O)NCCCC(=O)O)cc3)[nH]c(=O)c2c1C	FLuc counter 17µM (no result: SMN2 splice up)
O=C(COC(=O)c1ccccn1)NC(=O)c1ccccc1	none (no result: SMN2 splice up)
Cc1cc2cc(OCc3ccccc3)ccc2n1C	FLuc counter 5.4µM, ELG1 genotox inconclusive, ELG1 repair inh inconclusive, Rab9 prom act 3.2µM, NPC1 prom act 2µM (no result: SMN2 splice up)
Cc1ccc(-c2cc(-c3ccccc3)nc(NN)n2)cc1	FLuc counter inconclusive, ELG1 repair inh inconclusive (no result: SMN2 splice up)
COc1ccc(-c2cc(=O)c3cc(O)ccc3o2)cc1	FLuc counter 1.7µM, ELG1 genotox 5.8µM, ELG1 repair inh inconclusive, Rab9 prom act 1.6µM, NPC1 prom act 1.4µM (no result: SMN2 splice up)
O=C(CN1C2CCCC1CC(NC(=O)C1CCCCC1)C2)Nc1ccccc1C(F)(F)F (configuration not stated)	ELG1 repair inh 15µM (no result: SMN2 splice up)
O=C(/C=C/c1ccccc1)NNC(=O)c1cccnc1	none
COc1cccc(/C=N/NC(=O)C(=O)N2CCCC2)c1O	FLuc counter 15.1µM, ELG1 genotox inconclusive, ELG1 repair inh inconclusive
COc1cc(NC(=O)c2nnn(CC(=O)Nc3ccccc3)c2N)cc(OC)c1	none (no result: ELG1 genotox, SMN2 splice up, ELG1 repair inh, Rab9 prom act, NPC1 prom act)
O=C(NCc1ccc(Cl)cc1)c1ccc2ccccc2n1	FLuc counter inconclusive, ELG1 repair inh inconclusive (no result: SMN2 splice up)
Cc1ccc(NC(=S)N2CCCC(CO)C2)c(C)c1 (configuration not stated)	FLuc counter 17µM, Rab9 prom act inconclusive (no result: SMN2 splice up)
Cc1ccc(/C=C/C(=O)NCc2cccs2)cc1	FLuc counter 11µM, ELG1 genotox inconclusive, SMN2 splice up 11µM, ELG1 repair inh inconclusive
Cc1ccc(-n2nnnc2SCC(=O)N2CC(=O)Nc3ccccc32)cc1	none
COc1ccccc1NS(=O)(=O)c1ccc(C(=O)Nc2ncccc2O)cc1	ELG1 genotox inconclusive, ELG1 repair inh inconclusive, Rab9 prom act inconclusive (no result: SMN2 splice up)
Cc1csc(NC(=O)c2ccc(Br)s2)n1	FLuc counter 4.8µM, ELG1 genotox inconclusive, ELG1 repair inh inconclusive (no result: SMN2 splice up)
COC(=O)CSc1nnc(CNC(=O)c2cc(OC)cc(OC)c2)n1-c1ccc(F)cc1	none
CS(=O)(=O)c1cnc2c(S(=O)(=O)c3ccccc3)cnn2c1N	none
Cn1c(OCc2ccc3c(c2)OCO3)nc2c1c(=O)n(Cc1ccc(Cl)c(Cl)c1)c(=O)n2C	none
COc1ccc(C(=O)c2ccsc2N)cc1	FLuc counter 17µM, ELG1 genotox inconclusive, ELG1 repair inh inconclusive, Rab9 prom act inconclusive, NPC1 prom act 3.5µM (no result: SMN2 splice up)
CCOc1ccc(C(=O)N2CCCC(c3nc(-c4cccs4)no3)C2)cc1 (configuration not stated)	FLuc counter 21.3µM (no result: SMN2 splice up)
